From PubChem
MPTP block – inhibitors of mitochondrial permeability transition pore. AID 602449. isolated mouse mitochondria, Ca2+ swelling absorbance, 30 min. 360,000 compounds, 1.4% hits. inhibition, % at 10 µM;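 active = inhibition of 50% or more, scaled per plate between neutral and stimulator controls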
NR3A LBD binder – modulators (binders) of human NR3A ligand-binding domain. AID 1259313. NR3A LBD differential scanning fluorimetry, Tm shift; 0% = protein alone, 100% = glycine-bound protein. Tm shift relative to glycine control, % at 25 µM. 340,000 compounds, 2.5% hits;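 active = melting temperature shift of at least 10% of the positive control shift, at one fixed dose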
rCAG binder – molecules binding r(CAG) RNA repeats; r(CAG) RNA repeat, TO-PRO-1 dye displacement fluorescence; inhibition, % at 3 µM; 370,000 compounds, 1.3% hits; AID 651821;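 active = inhibition above the plate cutoff, the mean of all test compounds on that plate plus 3 SD, cut at about 35% in these data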;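 note: higher means more dye released from RNA so lower well fluorescence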
FAS-TE inh – FAS thioesterase (human) inhibition. P49327. recombinant FAS-TE, OMFH fluorogenic substrate, fluorescence endpoint. inhibition, % at 15 µM. 360,000 compounds, 0.67% hits;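 active = compounds whose normalised, plate-corrected inhibition of enzyme fluorescence in the single-dose primary screen is 50% or more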
Myeloid diff 2 – compounds promoting myeloid differentiation; ER-HoxA9 myeloid progenitors, lysozyme-GFP differentiation, flow cytometry; calls only at 10 µM; 360,000 compounds, 1% hits; AID 624256;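 active = normalized GFP-positive differentiation at or above the plate's own cutoff, the solvent-only control mean plus 3 SD; inconclusive = no clear call, values can overlap the other calls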;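 note: cells exposed to compound for four days before flow analysis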
FAS-TE conf – confirmation of human fatty acid synthase thioesterase inhibitors. inhibition, % at 15 µM. recombinant FAS-TE, OMFH fluorogenic substrate, fluorescence. 2,300 compounds, 45% hits. shares compounds with FAS-TE inh;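 active = compounds inhibiting the enzyme by at least 50% at 15 µM in any one of the replicates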
Hits are given with their value; – = inactive; ? = inconclusive; · = not tested or not shown. The list is not random: actives were taken first. Their share in the collection is about 5.7%.

SMILES	MPTP block	NR3A LBD binder	rCAG binder	FAS-TE inh	Myeloid diff 2	FAS-TE conf
N#Cc1cc2ccc(N3CCOCC3)cc2cc1C#N	–	–	–	73.6	–	61.9
O=C(OCc1ccc([N+](=O)[O-])cc1)c1cc([N+](=O)[O-])ccc1N1CCOCC1	–	–	–	79.8	–	75.8
COc1ccc2c(c1)OC[C@H]1[C@H]2N2C(=O)c3ccccc3NC(=O)[C@@]2(C)[C@H]1c1ccccc1	–	–	–	69.8	–	–
CC(C)CCN1C(=O)c2ccc(C(=O)OCn3nnc4ccccc4c3=O)cc2C1=O	–	–	–	55	–	–
O=[N+]([O-])c1ccc(Nc2nc(N/N=C\c3ccc4c(c3)OCO4)nc(N3CCCCC3)n2)cc1	–	13	–	56	–	–
COC(=O)Cc1nnn2c1[C@H](C)[C@@H](OC)c1cccc(Cl)c1-2	·	·	–	·	·	·
CCOC(=O)CN1C(=O)[C@]2(OCCC=C[C@H]2C)c2ccccc21	·	·	–	·	·	·
O=C(N/N=C/c1ccc(F)cc1)c1ccccc1	–	–	–	–	–	·
O=C(COC(=O)CC1CC2CCC1C2)Nc1cc([N+](=O)[O-])ccc1F (stereo not drawn)	–	–	–	80.0	–	87.4
COc1cc2[nH]c(=S)nc(NC3CCCCCC3)c2cc1OC	–	–	–	–	–	·
CC(C)(C)NC(=O)c1ccc(COc2ccc(Cl)cc2Cl)o1	–	–	–	65	–	–
C[C@@H]1CN([C@@H](C)CO)C(=O)CCCn2cc(nn2)CO[C@H]1CN(C)C(=O)Nc1ccc(F)cc1	·	·	–	·	·	·
O=C(NC1CCCC1)C(c1ccc(F)cc1)N1CCC(O)(c2ccc(Cl)cc2)CC1 (stereo not drawn)	–	·	–	·	–	·
COc1cc(CC(=O)N/N=C/c2ccc([N+](=O)[O-])cc2)c([N+](=O)[O-])cc1OC	–	–	–	–	–	·
CC(=O)N1c2ccccc2C(C)(c2ccccc2)CC1(C)C (stereo not drawn)	–	–	·	–	–	·
Cc1nn(-c2ccccn2)c2nc(-c3cccs3)cc(C(=O)N3CCOCC3)c12	–	–	–	–	–	·
O=C(CSc1nc(=O)n(CCCN2CCOCC2)c2c1CCCC2)Nc1ccc(F)cc1	–	–	–	–	–	·
CCOc1ccc(NC(=S)NS(=O)(=O)c2cc(Br)ccc2OCC)cc1	–	–	–	–	–	·
COc1cccc(NC(=O)C2CCN(S(=O)(=O)c3ccc4c(c3)C(C)(C)C(=O)N4C)CC2)c1	–	–	–	–	–	·
C=CCNC(=O)/C(=C\c1ccc(OC)cc1)NC(=O)c1ccc([N+](=O)[O-])cc1	–	–	–	76	–	83
CC(OC(=O)COc1ccccc1[N+](=O)[O-])C(=O)Nc1ccc(N2CCOCC2)cc1 (stereo not drawn)	–	–	–	–	–	·
Cc1ccc(S(=O)(=O)N2CCOCC2)cc1C(=O)NCCN1C(=O)S/C(=C\c2ccccc2Cl)C1=O	–	–	–	56	–	–
O=C(Cc1ccc(NC(=O)C2CCCN(C(=O)c3ccccc3)C2)cc1)Nc1cccc(C(=O)N2CCCC2)c1 (stereo not drawn)	·	·	–	·	·	·
O=C1C(F)=CC(COC(c2ccccc2)(c2ccccc2)c2ccccc2)OC1n1cc(F)c(=O)[nH]c1=O (stereo not drawn)	–	–	–	70.0	·	52.0
Cc1ccc([C@@H]2C[C@H]3[C@@H](CN2S(=O)(=O)c2ccc(C)cc2)C(=O)C[C@@H](c2cccc(Cl)c2)N3S(=O)(=O)c2ccc(C)cc2)cc1	–	·	–	–	–	·
SMILES	MPTP block	NR3A LBD binder	rCAG binder	FAS-TE inh	Myeloid diff 2	FAS-TE conf
O=C(CN(c1cccc(C(F)(F)F)c1)S(=O)(=O)c1ccccc1)N1CCOCC1	–	–	–	–	–	·
Cc1ccc([N+](=O)[O-])cc1NC(=S)NCCc1ccccc1	–	–	–	55.5	–	71.3
Cc1ccc(COC(=O)c2cc([N+](=O)[O-])ccc2N2CCOCC2)cc1	–	·	–	53.9	·	52.0
CCN1C(=O)N[C@H]2C[C@@H](c3ccccc3)[C@@H](C)[C@@H](C(=O)N3CCCC3)C[C@H]21	·	·	–	·	·	·
c1cnc(SCC2CCCCC2)c(-c2nc3ccccc3[nH]2)c1	·	·	–	·	·	·
O=C(CSc1nnnn1Cc1ccccc1)NC1CCCCC1	–	–	–	–	–	·
O=C(COC(=O)CCc1ccccc1)Nc1cc([N+](=O)[O-])ccc1F	–	–	·	73.0	–	67.0
O=C(COc1ccc([N+](=O)[O-])cc1)Nc1ccc2c(c1)OCO2	–	–	–	58.9	–	–
CCOC(=O)N1CCN(C(=O)C[C@H]2C[C@@]3(C(=O)OC)C(=C[C@H](C4CCCC4)O[C@@H]3C)N(Cc3cccc4ccccc34)C2=O)CC1	·	·	–	·	·	·
CC1CC(C)CN(C(=O)COC(=O)c2cc([N+](=O)[O-])ccc2N2CCOCC2)C1 (stereo not drawn)	–	–	–	83	–	81
Cc1ccc(NC(=O)Cn2nc(-c3ccco3)ccc2=O)cc1Cl	–	–	–	50	–	–
C/C(=N/NC(=O)CCC(=O)Nc1cccc(Cl)c1)c1ccc(C)cc1	–	–	–	–	–	·
O=C(CSc1ncnc2c1nnn2Cc1ccccc1)NC1CCCCC1	–	–	–	58	–	49
CCOC(=O)C1=CCC(c2cccs2)N(S(=O)(=O)c2ccc(C)cc2)C1 (stereo not drawn)	–	·	–	–	–	·
CN(C)c1ccc(P(=O)(Nc2ccc([N+](=O)[O-])cc2)N2CCOCC2)c(NC(=O)c2cccs2)c1 (stereo not drawn)	–	–	–	53.9	–	–
CCOC(=O)[C@]12CCCC=C1N(Cc1ccc(OC)cc1)C(=O)[C@@H]2CC(=O)NCC12CC3CC(CC(C3)C1)C2	·	·	–	·	·	·
O=S1(=O)CC2c3ccc(F)cc3CN2CN1Cc1ccc(F)cc1 (stereo not drawn)	·	·	–	·	·	·
CCN(CC)CCN(C(=O)c1ccc(S(=O)(=O)N2CCCCC2)cc1)c1nc2cc3c(cc2s1)OCO3	–	–	·	53	–	–
CC(=O)Nc1ccc(-c2cc(C(=O)O)c3ccccc3n2)cc1	–	–	–	–	–	·
COc1ccc(C(=O)N/C(=C\c2ccc([N+](=O)[O-])cc2)C(=O)NC(CCSC)C(=O)O)cc1 (stereo not drawn)	–	–	–	57	–	53
CCC(=O)Nc1ccc(Cl)c(NC(=S)NC(=O)COc2ccccc2)c1	–	–	–	–	–	·
CC(=O)c1c(C)n(CCc2ccc(Cl)cc2)c2ccc(O)cc12	–	–	–	–	–	·
O=[N+]([O-])c1ccc(C(O)C(CO)NC(=S)Nc2ccccc2)cc1 (stereo not drawn)	–	–	–	59	–	55
C[C@@]12C(=O)Nc3ccc(Br)cc3C(=O)N1[C@H]1c3cc(Cl)ccc3OC[C@@H]1[C@@H]2c1ccccc1	–	–	·	93.8	–	–
